# Most compounds without a hit are left out; they make up all but 4.1% or so of the library.
# hcDAF-12 act: H. contortus DAF-12 activation, primary screen | HEK293 hcDAF-12 lit1-tk-luc reporter, luminescence; 0% DMSO, 100% Δ7-dafachronic acid | activation, % at 6.8 µM | hit rate 1.4% among 370,000;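 active = activation above the mean of all tested compounds plus 3 SD, cut at about 5.5% in these data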;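 also: 100% = response to 3 µM Δ7-dafachronic acid high control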
# hgDAF-12 ag: agonists of H. glycines DAF-12 nuclear receptor | HEK293 GAL4-hgDAF12 UAS-luciferase reporter, agonist luminescence; normalized to butyrate control | activation, % at 6.8 µM | hit rate 1.8% among 370,000 | AID 687014;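 active = activation above a cutoff set at the mean of all screened compounds plus 3 SD, cut at about 10% in these data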;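 also: 0% = DMSO wells and 100% = sodium butyrate wells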
# DAX1 inh-1: inhibitors of human orphan nuclear receptor DAX1 (NR0B1). P51843. HEK293 Gal4-DAX1 luciferase reporter, luminescence. inhibition, % at 6.75 µM. hit rate 0.99% among 340,000. AID 504766;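 active = inhibition above the mean over all tested compounds plus 3 SD, cut at about 4.2% in these data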;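 also: 0% = DAX1-transfected cells with DMSO and 100% = empty-vector control cells with DMSO; inhibition shows as a rise in luminescence from relieved DAX1 repression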
# Target sequence (P51843 207-470 limits assumed): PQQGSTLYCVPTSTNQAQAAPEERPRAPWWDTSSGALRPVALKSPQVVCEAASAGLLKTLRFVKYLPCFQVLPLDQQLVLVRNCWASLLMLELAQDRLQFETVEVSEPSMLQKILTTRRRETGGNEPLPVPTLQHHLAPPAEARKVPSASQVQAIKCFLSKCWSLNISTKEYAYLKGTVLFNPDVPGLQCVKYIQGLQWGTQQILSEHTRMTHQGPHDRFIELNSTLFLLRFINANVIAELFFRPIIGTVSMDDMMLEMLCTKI
# ssDAF12 agonist: S. stercoralis DAF-12 activation, primary screen; HEK293 ssDAF-12/GRIP1 lit1-tk-luc reporter, luminescence; % of 3 µM dafachronic acid response; activation, % at 6.8 µM; hit rate 1% among 370,000;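 active = activation above the mean over all tested compounds plus 3 SD, cut at about 0.9% in these data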;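 also: 0% = DMSO-only wells and 100% = 3 µM delta7-dafachronic acid wells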
# DAX1 inh-2: DAX1 (NR0B1) inhibition, primary screen | hit rate 1.1% among 370,000 | inhibition, % at 6.8 µM | AID 652010 | HEK293T StAR-luciferase reporter, SF-1/DAX-1 repression relief;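 active = inhibition above the mean over all tested compounds plus 3 SD, cut at about 3.6% in these data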;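 also: 0% = DAX-1 cells with DMSO and 100% = cells lacking DAX-1 with DMSO; higher inhibition means more luminescence from relief of DAX-1 repression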
# Active calls of the source: *; . = no result given.
SMILES,hcDAF-12 act,hgDAF-12 ag,DAX1 inh-1,ssDAF12 agonist,DAX1 inh-2
Cc1cccc(N=C2NC(=O)/C(=C\c3cccs3)S2)c1,-1,-1,0,-2,0
C=CCN1C(=O)[C@@H](CC(=O)NCC2CCCCC2)[C@]2(C(=O)OCC)CCCCC/C=C/12,-1,0,.,0,0
Cc1ccc(OCC(=O)N2CCCCCCC2)cc1C,1,5,1,-1,0
Cc1nc(-c2ccc3c(c2)OCCO3)cs1,2,5,1,-1,2
Cc1cc(C)nc(SCC(=O)N2CCc3ccccc32)n1,0,4,1,0,4.3*
C/C(C=NNC(=O)CSc1nnc(-c2ccc(Cl)cc2)n1-c1ccc(C)cc1)=C\c1ccccc1,3,-3,.,-1,1
CCOC12NC(=O)CC(=O)N1C(c1ccccc1)=CS2 (configuration not stated),0,4,4.5*,-1,0
CCCCN1C[C@@H](COCc2ccccc2)Oc2cc(F)ccc2S1(=O)=O,-1,10,.,-1,0
Cc1cc(C)n2c(SCc3cccs3)nnc2n1,-1,-1,0,-1,1
Cc1cc(C)c2sc(NC(=O)c3ccc([N+](=O)[O-])o3)nc2c1,-1,1,0,-1,-3
O=C(c1ccccc1)N1CCC(Oc2cccnc2)CC1,-1,1,.,-2,3
C=CC(=O)NC(C)(C)Cc1ccccc1,-2,-2,1,-1,0
Cc1nn(-c2ccccc2Cl)c(Cl)c1/C=N/Nc1cccc(C(=O)O)c1,4,10,-4,0,4.0*
CCOC(=O)C(NC(C)=O)(Nc1ccc(S(N)(=O)=O)cc1)C(F)(F)F (configuration not stated),-1,1,2,-2,0
CCCNC(=O)C1(C)CCN(C(=O)c2oc3ccccc3c2C)C1 (configuration not stated),-1,-1,.,-1,-1
Cc1cccn2c(CN(C)C3CCOC3)c(C(=O)N3CCCCC3)nc12 (configuration not stated),1,-1,4.3*,-1,0
CCn1c(SCC(=O)N2CCN(c3ccccc3)CC2)nc2c([nH]c3ccccc32)c1=O,3,3,1,1.2*,0
COc1ccc2c(c1)CC(C)C/C2=N\NC(=O)c1ccco1 (configuration not stated),3,10,2,0,3
Cn1c(=NC(=O)c2ccccc2[N+](=O)[O-])sc2cc(S(C)(=O)=O)ccc21,5,12*,2,0,4.3*
COc1cc(-n2c(C)nc3cc(C(=O)N4CCCN(C(C)=O)CC4)ccc32)cc(OC)c1OC,-1,4,.,0,1
CCN(CC)CC(O)Cn1c(-c2cccc(Cl)c2)nc2cc(C)c(C)cc21 (configuration not stated),2,2,4.2*,-1,1
O=C(NC(=O)c1ccccc1O)c1ccc2c(c1)CCO2,4,12*,-2,1.0*,2
N=c1sccn1CC(=O)Nc1ccc(Cl)cc1[N+](=O)[O-],2,2,4.4*,-1,-1
O=C(Nc1ccc(-c2cn3ccccc3n2)cc1)c1ccco1,5,12*,2,0,4.3*
C=CCn1cccc(C(=O)Nc2ccc(N(C)C)cc2)c1=O,-1,11*,1,0,1
SMILES,hcDAF-12 act,hgDAF-12 ag,DAX1 inh-1,ssDAF12 agonist,DAX1 inh-2
Clc1ccc(-c2csc(Nc3cccnc3)n2)cc1,1,3,2,-1,0
c1cncc(CSc2ccc(-c3cccs3)nn2)c1,2,12*,1,-1,0
CC(=O)Nc1cccc(/C(C)=N/NC(=O)c2ccc(NS(=O)(=O)c3cccs3)cc2)c1,0,3,1,-1,1
N/C(=N\OC(=O)COc1ccccc1)c1ccccn1,0,11*,3,-1,3
CCOC(=O)c1c(NC(=O)c2cccs2)sc(CC)c1-c1cccs1,-2,2,0,-1,-1
COc1cc(CNCCCCO)ccc1OCc1ccccc1F,1,11*,0,-1,1
COc1ccc(CCNC(=O)COC(=O)c2cc(=O)[nH]c3ccccc23)cc1,2,3,0,-1,0

# Assay outcomes deposited in PubChem by The Scripps Research Institute Molecular Screening Center.
